# In PubChem BioAssay AID651642 (Sanford-Burnham Center for Chemical Genomics, 2012):
# Activity calls are given as the source filed them.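 Rule for the calls: active = average half-effect concentration of 10 µM or less in every one of the four cell panels; inactive = the rest.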
# Test system: HL-1
# Test: protection of cardiomyocytes from stress damage, SAR follow-up, cell-based, panel, H9c2 and HL-1, H2O2, 2-deoxyglucose, ATP luminescence (AID 651642)
# Details: H9c2/HL-1 cardiomyocyte 2-deoxyglucose damage, mean of runs, with 2-deoxyglucose
row,Compound,outcome
1,COc1cccc(CNC(=O)CNC(=O)c2cc(-c3cc(OC)c(OC)c(OC)c3)nc3ccccc23)c1,inactive
2,CCOC(=O)c1cccc(NC(=O)c2cc(-c3cc(OC)c(OC)c(OC)c3)nc3ccc(F)cc23)c1,inactive
3,COc1cc(-c2cc(C(=O)Nc3cccc(-c4nn[nH]n4)c3)c3ccccc3n2)cc(OC)c1OC,inactive
4,COc1cc(-c2cc(C(=O)Nc3cccc(C(C)=O)c3)c3ccccc3n2)cc(OC)c1OC,active
5,CCOC(=O)c1cccc(NC(=O)c2cc(-c3cc(OC)c(OC)c(OC)c3)nc3cc(Cl)ccc23)c1,inactive
